Test in all cases: DAPPL (digital affinity profiling via proximity ligation, sequencing); 10 mM Tris-HCl pH 7.5, 50 mM NaCl, 1 mM DTT, 4% glycerol, room temperature, 30 min; GST-TFs on glutathione beads, 16-mer random dsDNA library, 0.1% formaldehyde crosslink after washing; high values mean tight binding
Experiment [1] concerns the target T1, FLI1 (Homo sapiens, UniProt Q01543 1-452).
T1 sequence: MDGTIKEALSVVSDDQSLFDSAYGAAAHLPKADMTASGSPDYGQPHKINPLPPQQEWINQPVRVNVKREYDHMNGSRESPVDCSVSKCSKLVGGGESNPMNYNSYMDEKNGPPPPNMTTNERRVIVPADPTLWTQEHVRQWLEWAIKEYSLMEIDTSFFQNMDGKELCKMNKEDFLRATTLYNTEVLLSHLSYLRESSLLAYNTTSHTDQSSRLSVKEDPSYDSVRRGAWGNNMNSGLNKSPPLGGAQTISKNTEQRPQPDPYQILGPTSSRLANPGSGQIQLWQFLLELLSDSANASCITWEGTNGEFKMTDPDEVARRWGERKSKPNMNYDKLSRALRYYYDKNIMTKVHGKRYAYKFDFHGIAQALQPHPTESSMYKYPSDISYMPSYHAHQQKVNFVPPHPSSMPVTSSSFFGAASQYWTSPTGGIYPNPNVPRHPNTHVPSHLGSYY
The note with it: protein: recombinant; tags: N-terminal GST; dsDNA, one strand shown. In a few lines: (§1)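 Binding signal is given per hexamer as its read frequency for a factor divided by its frequency in the tag-only sample. GST-fused human transcription factors were expressed in yeast, captured on glutathione beads, barcoded with DNA and pooled with that sample, then incubated with 200 nmole of a 16-mer random double-stranded DNA library in Tris/NaCl/DTT/glycerol buffer for 30 min at room temperature. The pools were then washed, crosslinked, proximity-ligated, amplified by PCR and sequenced on an Illumina NextSeq500.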

Experiment [2] deals with T2, ELK1 (Homo sapiens, UniProt P19419 1-428).
T2 sequence: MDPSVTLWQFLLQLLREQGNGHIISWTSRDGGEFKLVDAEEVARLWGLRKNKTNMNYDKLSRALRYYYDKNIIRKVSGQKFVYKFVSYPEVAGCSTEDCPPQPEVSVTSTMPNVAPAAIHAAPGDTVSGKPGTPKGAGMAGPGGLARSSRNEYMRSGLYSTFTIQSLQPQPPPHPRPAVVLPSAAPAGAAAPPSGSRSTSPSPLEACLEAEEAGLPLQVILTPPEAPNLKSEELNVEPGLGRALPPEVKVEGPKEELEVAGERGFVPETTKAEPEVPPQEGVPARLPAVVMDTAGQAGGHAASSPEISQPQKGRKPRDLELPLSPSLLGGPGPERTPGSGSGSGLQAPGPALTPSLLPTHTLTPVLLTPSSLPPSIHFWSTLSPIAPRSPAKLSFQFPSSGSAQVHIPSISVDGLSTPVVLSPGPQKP
The note with it: protein: recombinant; tags: N-terminal GST; dsDNA, one strand shown. In a few lines:
as §1

In experiment [3] the target is T3, GABPA (Homo sapiens, UniProt Q06546 1-454).
T3 sequence: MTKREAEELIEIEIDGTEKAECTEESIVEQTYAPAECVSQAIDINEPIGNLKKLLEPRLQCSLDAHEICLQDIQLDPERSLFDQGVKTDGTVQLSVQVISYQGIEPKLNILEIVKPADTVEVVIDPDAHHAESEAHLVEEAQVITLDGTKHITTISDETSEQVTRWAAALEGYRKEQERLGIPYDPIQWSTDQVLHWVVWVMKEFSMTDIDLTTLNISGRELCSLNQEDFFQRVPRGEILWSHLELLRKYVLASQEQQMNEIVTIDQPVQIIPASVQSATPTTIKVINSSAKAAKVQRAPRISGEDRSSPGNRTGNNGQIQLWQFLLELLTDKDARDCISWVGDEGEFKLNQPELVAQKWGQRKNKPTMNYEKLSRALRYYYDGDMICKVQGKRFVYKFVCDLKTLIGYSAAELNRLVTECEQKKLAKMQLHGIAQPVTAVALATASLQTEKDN
The note with it: protein: recombinant; tags: N-terminal GST; dsDNA, one strand shown. In a few lines:
as §1

Experiment [4] addresses T4, ERG (Homo sapiens, UniProt P11308 1-479).
T4 sequence: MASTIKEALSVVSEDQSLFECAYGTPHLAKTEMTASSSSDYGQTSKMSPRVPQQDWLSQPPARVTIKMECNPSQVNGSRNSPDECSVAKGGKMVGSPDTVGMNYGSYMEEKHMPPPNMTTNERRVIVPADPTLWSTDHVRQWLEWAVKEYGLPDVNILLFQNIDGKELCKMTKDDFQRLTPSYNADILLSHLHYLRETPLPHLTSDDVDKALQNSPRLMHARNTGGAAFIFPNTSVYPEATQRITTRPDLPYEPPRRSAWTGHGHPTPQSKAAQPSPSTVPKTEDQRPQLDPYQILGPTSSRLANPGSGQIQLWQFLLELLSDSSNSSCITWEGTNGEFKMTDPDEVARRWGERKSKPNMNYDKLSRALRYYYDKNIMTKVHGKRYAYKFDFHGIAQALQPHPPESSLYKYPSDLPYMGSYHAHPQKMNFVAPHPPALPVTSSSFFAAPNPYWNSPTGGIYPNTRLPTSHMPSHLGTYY
To be noted: protein: recombinant; tags: N-terminal GST; dsDNA, one strand shown. The method, boiled down:
as §1

In experiment [5] the target is ELF1 (Homo sapiens, UniProt P32519 1-619). To be noted: protein: recombinant; tags: N-terminal GST; dsDNA, one strand shown. In a few lines: as §1
The target in experiment [6] is T5, EHF (Homo sapiens, UniProt Q9NZC4 1-300).
T5 sequence: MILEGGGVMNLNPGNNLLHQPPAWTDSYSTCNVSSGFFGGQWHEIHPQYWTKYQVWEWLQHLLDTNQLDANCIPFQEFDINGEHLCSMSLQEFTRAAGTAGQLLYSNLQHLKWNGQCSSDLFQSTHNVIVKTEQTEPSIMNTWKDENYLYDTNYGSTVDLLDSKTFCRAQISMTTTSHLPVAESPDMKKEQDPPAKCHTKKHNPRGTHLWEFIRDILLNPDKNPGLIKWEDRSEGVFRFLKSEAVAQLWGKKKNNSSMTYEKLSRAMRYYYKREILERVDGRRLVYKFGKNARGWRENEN
To be noted: protein: recombinant; tags: N-terminal GST; dsDNA, one strand shown. The method, boiled down:
as §1

Experiment [7] concerns the target SPI1 (Homo sapiens, UniProt P17947 1-270). To be noted: protein: recombinant; tags: N-terminal GST; dsDNA, one strand shown. The method, boiled down:
as §1

The target of experiment [8] is SPIB (Homo sapiens, UniProt Q01892 1-262). The note with it: protein: recombinant; tags: N-terminal GST; dsDNA, one strand shown. In a few lines: as §1
For experiment [9], the target named is T6, ELK3 (Homo sapiens, UniProt P41970 1-407).
T6 sequence: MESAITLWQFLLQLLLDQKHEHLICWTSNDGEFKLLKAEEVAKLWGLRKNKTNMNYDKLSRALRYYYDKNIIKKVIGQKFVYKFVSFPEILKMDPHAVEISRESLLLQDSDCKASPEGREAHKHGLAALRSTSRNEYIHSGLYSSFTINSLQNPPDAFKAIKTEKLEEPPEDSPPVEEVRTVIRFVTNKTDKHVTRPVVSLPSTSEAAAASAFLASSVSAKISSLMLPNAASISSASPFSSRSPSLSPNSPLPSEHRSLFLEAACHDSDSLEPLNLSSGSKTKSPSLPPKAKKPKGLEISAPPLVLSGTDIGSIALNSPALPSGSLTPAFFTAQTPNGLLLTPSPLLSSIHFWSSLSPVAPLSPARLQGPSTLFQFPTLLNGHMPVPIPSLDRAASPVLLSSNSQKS
To be noted: protein: recombinant; tags: N-terminal GST; dsDNA, one strand shown. The method, boiled down: as §1

In experiment [10] the target is T7, FEV (Homo sapiens, UniProt Q99581 1-238).
T7 sequence: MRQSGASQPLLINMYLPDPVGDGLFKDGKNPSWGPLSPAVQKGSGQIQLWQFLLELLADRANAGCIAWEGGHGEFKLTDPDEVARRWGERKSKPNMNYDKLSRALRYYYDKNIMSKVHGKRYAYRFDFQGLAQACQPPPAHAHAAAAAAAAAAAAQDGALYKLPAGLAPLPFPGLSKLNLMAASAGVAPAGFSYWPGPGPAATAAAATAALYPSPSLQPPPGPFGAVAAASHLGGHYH
The note with it: protein: recombinant; tags: N-terminal GST; dsDNA, one strand shown. The method, boiled down: as §1

For experiment [11], the target named is ETV5 (Homo sapiens, UniProt P41161 1-510). The note with it: protein: recombinant; tags: N-terminal GST; dsDNA, one strand shown. The method, boiled down: as §1
Experiment [12] addresses HSF1 (Homo sapiens, UniProt Q00613 1-529). To be noted: protein: recombinant; tags: N-terminal GST; chain copies: 3; dsDNA, one strand shown. In a few lines:
as §1

Experiment [13] has as its target T8, SPIC (Homo sapiens, UniProt Q8N5J4 1-248).
T8 sequence: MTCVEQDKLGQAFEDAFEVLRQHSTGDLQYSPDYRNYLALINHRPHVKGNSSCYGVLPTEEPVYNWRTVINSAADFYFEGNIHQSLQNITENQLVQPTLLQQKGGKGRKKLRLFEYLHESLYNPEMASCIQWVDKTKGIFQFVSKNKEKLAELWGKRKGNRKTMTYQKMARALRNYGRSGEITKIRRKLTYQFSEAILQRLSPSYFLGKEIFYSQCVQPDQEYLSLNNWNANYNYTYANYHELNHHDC
The note with it: protein: recombinant; tags: N-terminal GST; dsDNA, one strand shown. In a few lines: as §1

For experiment [14], the target named is ELF4 (Homo sapiens, UniProt Q99607 1-663). The note with it: protein: recombinant; tags: N-terminal GST; dsDNA, one strand shown. In a few lines:
as §1

Experiment [15] addresses T9, ELK4 (Homo sapiens, UniProt P28324-2 1-405).
T9 sequence: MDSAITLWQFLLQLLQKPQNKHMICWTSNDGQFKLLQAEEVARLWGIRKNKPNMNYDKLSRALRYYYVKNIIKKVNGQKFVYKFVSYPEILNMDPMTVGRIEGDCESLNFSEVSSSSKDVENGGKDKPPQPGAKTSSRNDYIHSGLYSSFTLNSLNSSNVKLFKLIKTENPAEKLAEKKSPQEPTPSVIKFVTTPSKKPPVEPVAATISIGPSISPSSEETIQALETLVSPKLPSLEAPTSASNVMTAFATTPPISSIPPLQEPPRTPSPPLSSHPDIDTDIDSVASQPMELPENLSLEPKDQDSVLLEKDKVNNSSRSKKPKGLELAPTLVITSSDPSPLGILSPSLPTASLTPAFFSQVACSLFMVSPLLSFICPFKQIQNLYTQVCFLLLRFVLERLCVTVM
To be noted: protein: recombinant; tags: N-terminal GST; dsDNA, one strand shown. The method, boiled down: as §1

Experiment [16] addresses T10, ETV2 (Homo sapiens, UniProt O00321 1-342).
T10 sequence: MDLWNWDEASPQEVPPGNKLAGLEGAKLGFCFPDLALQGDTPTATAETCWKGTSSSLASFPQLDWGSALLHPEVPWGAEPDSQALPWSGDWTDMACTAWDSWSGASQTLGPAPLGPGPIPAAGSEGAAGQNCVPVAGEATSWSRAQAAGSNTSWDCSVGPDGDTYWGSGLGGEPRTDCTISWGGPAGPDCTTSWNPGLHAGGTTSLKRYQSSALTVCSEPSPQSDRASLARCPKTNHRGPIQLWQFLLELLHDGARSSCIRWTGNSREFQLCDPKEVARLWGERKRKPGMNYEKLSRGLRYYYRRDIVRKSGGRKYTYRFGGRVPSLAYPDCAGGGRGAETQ
To be noted: protein: recombinant; tags: N-terminal GST; dsDNA, one strand shown. In a few lines: as §1

Experiment [17] concerns the target T11, ELF3 (Homo sapiens, UniProt P78545 1-371).
T11 sequence: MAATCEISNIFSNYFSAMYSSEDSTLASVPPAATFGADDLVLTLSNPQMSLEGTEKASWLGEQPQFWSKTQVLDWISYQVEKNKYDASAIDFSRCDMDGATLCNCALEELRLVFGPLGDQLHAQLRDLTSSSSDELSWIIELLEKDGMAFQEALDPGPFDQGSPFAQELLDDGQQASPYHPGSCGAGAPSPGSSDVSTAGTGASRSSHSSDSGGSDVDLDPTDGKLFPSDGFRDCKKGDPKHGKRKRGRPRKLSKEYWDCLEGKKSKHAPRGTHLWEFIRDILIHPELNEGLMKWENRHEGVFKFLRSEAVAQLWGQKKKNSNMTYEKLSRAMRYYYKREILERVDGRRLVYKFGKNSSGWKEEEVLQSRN
To be noted: protein: recombinant; tags: N-terminal GST; dsDNA, one strand shown. The method, boiled down:
as §1

The target in experiment [18] is CRX (Homo sapiens, UniProt O43186 1-299). To be noted: protein: recombinant; tags: N-terminal GST; dsDNA, one strand shown. The method, boiled down:
as §1

Experiment [19] addresses ETV1 (Homo sapiens, UniProt P50549 1-477). The note with it: protein: recombinant; tags: N-terminal GST; dsDNA, one strand shown. The method, boiled down:
as §1

Chain of CRX (O43186 whole entry): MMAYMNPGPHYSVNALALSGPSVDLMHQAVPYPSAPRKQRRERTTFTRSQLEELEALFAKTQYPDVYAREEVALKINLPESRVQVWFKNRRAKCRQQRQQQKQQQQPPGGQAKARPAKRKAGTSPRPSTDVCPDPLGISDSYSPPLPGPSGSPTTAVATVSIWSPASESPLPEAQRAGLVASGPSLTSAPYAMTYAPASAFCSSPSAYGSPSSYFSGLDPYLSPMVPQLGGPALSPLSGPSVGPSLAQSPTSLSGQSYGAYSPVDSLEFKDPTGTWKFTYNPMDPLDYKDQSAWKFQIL
Chain of SPIB (Q01892 whole entry): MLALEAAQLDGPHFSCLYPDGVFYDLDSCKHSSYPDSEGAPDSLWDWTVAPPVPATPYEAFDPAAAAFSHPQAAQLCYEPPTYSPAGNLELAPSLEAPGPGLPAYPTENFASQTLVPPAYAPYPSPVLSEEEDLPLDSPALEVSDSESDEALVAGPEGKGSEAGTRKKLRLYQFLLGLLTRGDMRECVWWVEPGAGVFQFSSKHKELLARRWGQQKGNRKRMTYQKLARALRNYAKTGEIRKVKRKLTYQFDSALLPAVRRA
Chain of HSF1 (Q00613 whole entry): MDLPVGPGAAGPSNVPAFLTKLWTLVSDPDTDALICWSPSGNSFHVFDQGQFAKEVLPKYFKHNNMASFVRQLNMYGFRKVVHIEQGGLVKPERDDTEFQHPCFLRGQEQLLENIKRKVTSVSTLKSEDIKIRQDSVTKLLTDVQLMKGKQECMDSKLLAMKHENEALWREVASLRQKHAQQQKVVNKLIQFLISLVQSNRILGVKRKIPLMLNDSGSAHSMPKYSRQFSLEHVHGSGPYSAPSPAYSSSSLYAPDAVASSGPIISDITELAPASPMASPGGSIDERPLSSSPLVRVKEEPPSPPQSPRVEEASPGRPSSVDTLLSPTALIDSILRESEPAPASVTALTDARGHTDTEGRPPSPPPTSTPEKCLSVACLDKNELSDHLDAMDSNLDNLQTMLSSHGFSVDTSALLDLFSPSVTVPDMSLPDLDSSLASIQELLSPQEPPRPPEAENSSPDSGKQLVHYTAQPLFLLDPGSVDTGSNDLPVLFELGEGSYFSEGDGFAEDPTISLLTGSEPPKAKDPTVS
Chain of ELF4 (Q99607 whole entry): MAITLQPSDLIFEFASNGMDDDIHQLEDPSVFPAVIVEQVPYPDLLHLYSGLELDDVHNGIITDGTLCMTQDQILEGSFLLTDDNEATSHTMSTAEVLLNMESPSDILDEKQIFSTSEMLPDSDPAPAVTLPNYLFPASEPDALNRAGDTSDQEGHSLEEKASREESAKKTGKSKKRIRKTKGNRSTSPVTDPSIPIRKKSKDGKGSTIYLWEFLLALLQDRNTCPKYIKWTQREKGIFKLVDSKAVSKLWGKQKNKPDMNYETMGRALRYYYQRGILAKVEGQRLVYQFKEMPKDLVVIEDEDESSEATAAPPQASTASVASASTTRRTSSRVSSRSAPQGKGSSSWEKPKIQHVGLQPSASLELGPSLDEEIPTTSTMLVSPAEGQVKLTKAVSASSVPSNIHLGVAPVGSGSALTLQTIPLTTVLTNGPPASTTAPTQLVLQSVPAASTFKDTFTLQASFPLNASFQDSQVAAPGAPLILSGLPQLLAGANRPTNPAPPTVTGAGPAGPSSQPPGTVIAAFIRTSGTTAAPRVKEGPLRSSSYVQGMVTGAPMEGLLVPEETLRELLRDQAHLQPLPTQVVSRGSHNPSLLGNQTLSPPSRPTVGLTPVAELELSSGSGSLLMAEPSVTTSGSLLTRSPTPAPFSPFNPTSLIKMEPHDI
Chain of ETV5 (P41161 whole entry): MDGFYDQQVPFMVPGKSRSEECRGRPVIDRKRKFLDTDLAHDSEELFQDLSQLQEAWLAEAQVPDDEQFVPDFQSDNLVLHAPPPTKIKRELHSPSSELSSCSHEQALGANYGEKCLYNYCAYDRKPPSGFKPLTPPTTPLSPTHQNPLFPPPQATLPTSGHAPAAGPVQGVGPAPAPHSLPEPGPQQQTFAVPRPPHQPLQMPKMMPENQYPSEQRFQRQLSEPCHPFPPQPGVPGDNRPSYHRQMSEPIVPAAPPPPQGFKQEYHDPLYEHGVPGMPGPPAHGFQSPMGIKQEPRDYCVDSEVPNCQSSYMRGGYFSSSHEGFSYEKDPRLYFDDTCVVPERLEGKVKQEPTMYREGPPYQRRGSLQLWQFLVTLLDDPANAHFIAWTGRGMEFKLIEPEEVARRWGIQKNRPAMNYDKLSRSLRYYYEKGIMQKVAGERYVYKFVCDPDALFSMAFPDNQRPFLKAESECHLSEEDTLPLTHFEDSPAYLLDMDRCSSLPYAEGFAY
Chain of ELF1 (P32519 whole entry): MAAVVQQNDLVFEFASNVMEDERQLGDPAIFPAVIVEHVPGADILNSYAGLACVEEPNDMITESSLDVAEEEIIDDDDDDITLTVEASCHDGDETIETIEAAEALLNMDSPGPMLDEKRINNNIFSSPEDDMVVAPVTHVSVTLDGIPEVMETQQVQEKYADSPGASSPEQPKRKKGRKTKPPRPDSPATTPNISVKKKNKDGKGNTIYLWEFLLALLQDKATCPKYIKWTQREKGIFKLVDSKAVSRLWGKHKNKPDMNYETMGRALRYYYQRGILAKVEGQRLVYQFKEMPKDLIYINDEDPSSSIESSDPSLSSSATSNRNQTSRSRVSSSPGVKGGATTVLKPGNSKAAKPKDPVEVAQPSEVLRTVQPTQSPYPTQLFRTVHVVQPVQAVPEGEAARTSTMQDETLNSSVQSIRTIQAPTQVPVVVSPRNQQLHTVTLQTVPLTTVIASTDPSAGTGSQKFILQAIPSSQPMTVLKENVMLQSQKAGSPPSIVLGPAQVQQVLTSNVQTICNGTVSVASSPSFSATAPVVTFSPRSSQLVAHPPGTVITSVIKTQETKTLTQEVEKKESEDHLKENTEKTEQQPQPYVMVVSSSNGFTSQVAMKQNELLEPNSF
Chain of ETV1 (P50549 whole entry): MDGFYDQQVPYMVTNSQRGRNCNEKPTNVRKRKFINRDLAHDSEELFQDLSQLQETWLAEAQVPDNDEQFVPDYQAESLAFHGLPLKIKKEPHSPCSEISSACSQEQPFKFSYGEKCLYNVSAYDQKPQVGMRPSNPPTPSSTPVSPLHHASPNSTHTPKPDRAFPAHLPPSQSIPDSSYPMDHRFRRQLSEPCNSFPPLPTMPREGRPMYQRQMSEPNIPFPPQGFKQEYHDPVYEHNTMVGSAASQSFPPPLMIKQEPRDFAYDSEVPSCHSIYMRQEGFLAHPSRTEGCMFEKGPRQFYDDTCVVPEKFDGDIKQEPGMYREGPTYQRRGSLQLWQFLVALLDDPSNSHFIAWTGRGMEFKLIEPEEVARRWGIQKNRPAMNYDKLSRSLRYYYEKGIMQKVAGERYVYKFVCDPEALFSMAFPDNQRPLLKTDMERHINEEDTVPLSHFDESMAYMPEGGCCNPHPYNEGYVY

TCTACG: the binding signal in experiment [1] was 1.37 fold enrichment (6-mer frequency, TF over GST control); in experiment [2], 1.4 fold enrichment (6-mer frequency, TF over GST control); in experiment [3], 1.3 fold enrichment (6-mer frequency, TF over GST control); in [4] it was 1.32 fold enrichment (6-mer frequency, TF over GST control); in [5], 1.38 fold enrichment (6-mer frequency, TF over GST control); in experiment [6], 1.32 fold enrichment (6-mer frequency, TF over GST control). The binding signal in experiment [7] is 1.49 fold enrichment (6-mer frequency, TF over GST control); in experiment [8], 1.44 fold enrichment (6-mer frequency, TF over GST control); in experiment [9], 1.28 fold enrichment (6-mer frequency, TF over GST control); in experiment [10], 1.52 fold enrichment (6-mer frequency, TF over GST control); in experiment [11] it was 1.3 fold enrichment (6-mer frequency, TF over GST control); in [12], 1.49 fold enrichment (6-mer frequency, TF over GST control). In addition, the binding signal in experiment [13] was 1.3 fold enrichment (6-mer frequency, TF over GST control); in experiment [14], 1.37 fold enrichment (6-mer frequency, TF over GST control); in experiment [15], 1.36 fold enrichment (6-mer frequency, TF over GST control); in experiment [16], 1.38 fold enrichment (6-mer frequency, TF over GST control); in experiment [17], 1.5 fold enrichment (6-mer frequency, TF over GST control); in [18] it was 1.44 fold enrichment (6-mer frequency, TF over GST control). For the same sequence, the binding signal in experiment [19] was 1.44 fold enrichment (6-mer frequency, TF over GST control).

Values taken from PMC7862700, “An all-to-all approach to the identification of sequence-specific readers for epigenetic DNA modifications on cytosine”.
